# Assay outcomes as filed in PubChem.
# IMPase cell inh: qHTS Assay for Identifying the Cell-Membrane Permeable IMPase Inhibitors; Inositol monophosphatase 1 (Rattus norvegicus), P97697; CHO-M1 cells, IP1 accumulation, HTRF TR-FRET ratio; inhibition (IP1 accumulation), % at 46.1 µM; 120,000 tested, under 10 active; AID 901, 2007; active = well fitted curve in the direction sought with a large enough effect in the signal ratio, not every such curve was filed as active; inconclusive = small, poorly fitted or top-dose-only effect, or a change in a side signal; inactive = no such curve, though single readings can be large or run the other way; the % refers to the signal ratio;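 also: cells stimulated with carbachol in lithium chloride buffer; plate controls were DMSO basal wells for no effect and reference inhibitor wells for full effect; higher means more IMPase inhibition seen as more IP1 and lower FRET ratio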
# Target sequence (P97697 whole entry, looked up): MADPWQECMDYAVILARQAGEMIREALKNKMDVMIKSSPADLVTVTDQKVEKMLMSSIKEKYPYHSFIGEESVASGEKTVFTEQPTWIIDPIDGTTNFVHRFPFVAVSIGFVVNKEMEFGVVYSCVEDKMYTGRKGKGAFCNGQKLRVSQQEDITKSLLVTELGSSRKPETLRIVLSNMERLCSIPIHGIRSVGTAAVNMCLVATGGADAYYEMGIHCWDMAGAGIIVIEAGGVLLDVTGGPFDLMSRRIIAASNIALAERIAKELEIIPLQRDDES
#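 Seeded CHO-M1 cells were dosed with compound at up to 46 uM, stimulated with carbachol for 30 min, then lysed in IP-One detection reagents. Higher IP1 lowers the TR-FRET signal.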
# ALDH1A1 block: qHTS Assay for Inhibitors of Aldehyde Dehydrogenase 1 (ALDH1A1); AID 1030, 2008; Potency, µM (highest dose often 75.3 µM), inactives show top-dose activity, negative = inhibition, most hits filed as inhibitors; Purified ALDH1A1, NADH fluorescence, propionaldehyde substrate; Aldehyde dehydrogenase 1A1 (Homo sapiens), P00352; 220,000 tested, 7.3% active;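 also: potency is read from the fitted curve at half-maximal effect; plate controls were no enzyme wells and a reference inhibitor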
# HPGD block: qHTS Assay for Inhibitors of HPGD (15-Hydroxyprostaglandin Dehydrogenase); purified HPGD, NADH fluorescence kinetic, PGE2 substrate; Potency, µM, for inactives: at the highest dose activity change, negative = inhibition, actives largely listed as inhibitors; 15-hydroxyprostaglandin dehydrogenase [NAD(+)] (Homo sapiens), P15428; 150,000 tested, 4.3% active; also: potency is read from the fitted curve at half-maximal effect
# Target sequence (P15428 whole entry, looked up): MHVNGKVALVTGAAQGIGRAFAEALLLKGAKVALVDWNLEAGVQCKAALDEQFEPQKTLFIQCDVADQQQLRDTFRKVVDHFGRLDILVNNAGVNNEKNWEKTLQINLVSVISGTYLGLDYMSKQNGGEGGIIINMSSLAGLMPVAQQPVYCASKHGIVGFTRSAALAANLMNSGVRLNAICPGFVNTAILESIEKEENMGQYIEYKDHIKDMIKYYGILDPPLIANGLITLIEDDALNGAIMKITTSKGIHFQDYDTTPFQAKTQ
#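 NADH formation kinetics: reaction with 30 uM PGE2 and 1 mM NAD+ (final), 20 nM enzyme, Tris-HCl pH 8 with Tween 20, after 15 min compound preincubation at room temperature. Fluorescence change, last versus first of five reads.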
# Numbers without * were called inactive; ? = inconclusive; nt = not tested or not shown; ! = a repeat was not active; [ ] = another dose, or the depositor's remark. Only some compounds are listed: those with a hit (about 9% of all), similar ones and a draw of the others. Unless noted, calls follow the shape of the dose curve; as a rule, active = well fitted inhibition curve with a large enough effect (not every such curve was filed as active); inconclusive = small, poorly fitted or top-dose-only effect, or another doubt; inactive = no such curve, though single readings can be large or run the other way. Unless noted, % is scaled to controls: 0 for no effect and ±100 for the full control effect.
SMILES,IMPase cell inh,ALDH1A1 block,HPGD block
Cc1c(NC(=O)/C=C/c2ccc(S(=O)(=O)N3CCOCC3)cc2)c(=O)n(-c2ccccc2)n1C,nt,6%,nt
CCCS(=O)(=O)N1CCC(C(=O)NCc2ccc(F)cc2)CC1,nt,-4%,-8%
NC(=O)c1c(NC(=O)c2cnccn2)sc2c1CCCC2,nt,20µM*,nt
O=C(O)c1cc([N+](=O)[O-])ccc1NCc1ccccc1Cl,nt,0%,nt
O=C(Nc1ccc(-c2noc(CCc3ccccc3)n2)cc1)c1ccco1,2,?,25µM*
Cc1ccc(NC(=O)CN(C)C(=O)COc2c(Cl)cc(Cl)c3ccc(C)nc23)cc1,-9,9%,-8%
COc1ccc(C(=O)Nc2ccc(S(=O)(=O)Nc3cc(C)nc(C)n3)cc2)cc1OC,nt,10µM*,nt
Nc1ncnc2c1nc(Sc1ccc(Cl)cc1)n2[C@H]1O[C@@H]2COP(=O)(O)O[C@H]2[C@@H]1O,nt,7%,-4%
O=C(COC(=O)c1cccnc1Cl)Nc1cccc(S(=O)(=O)N2CCCCC2)c1,nt,-5%,nt
COc1cc(/C=N/NC(N)=S)cc(Br)c1OCc1ccccc1F,nt,?,-15%
Nc1ccc2c3c(cccc13)C(=O)N(c1ccccc1)C2=O,nt,28µM*,nt
C=CCSCC=C,nt,12%,-5%
CNCCNS(=O)(=O)c1cccc2cnccc12,-3,-3%,-9%
Cc1nc(N2CCOCC2)sc1C=O,nt,-6%,nt
NC1=C(c2ccc(F)cc2)C(=O)CS1,-8,20µM*,6.3µM*
COc1ccccc1NC(=O)C1(c2ccccc2)CCCC1,nt,0%,nt
Cc1cc(C(=O)N2CCCC(C(=O)c3cc(F)ccc3F)C2)c(C)o1 (centres undefined),nt,14µM*,nt
Oc1oc(-c2ccco2)nc1C=Nc1cccc(Cl)c1,8,-11%,-2%
COc1cc(NC(=O)COc2ccc(Cl)cc2)ccc1-c1cc2ccccc2oc1=O,2,?,?
CCOC(=O)c1sc2nc3n(c(=O)c2c1C)CCC(C)CC3 (centres undefined),0,11µM*,25µM*
CS(=O)(=O)N1CCC2(CC1)CN(C(=O)Nc1cccc(C#N)c1)C2,nt,-1%,?
CNc1nc(-c2c(C)noc2C)nc2ccccc12,nt,7%,nt
Cc1ccc(C2=NN(C(=O)CCl)C(c3cccs3)C2)o1 (centres undefined),-3,1.3µM*,nt
O=C1NC(=NCc2ccccc2)S/C1=C\c1ccccc1,1,3%,?
Cc1ccc(S(=O)(=O)Nc2cc3c(C(=O)OCc4ccccc4)c(C)oc3c3ccccc23)c(C)c1,0,nt,nt
SMILES,IMPase cell inh,ALDH1A1 block,HPGD block
C#C[C@]1(OC(C)=O)CC[C@H]2[C@@H]3CCC4=CC(=O)CC[C@@H]4[C@H]3CC[C@@]21C,nt,6%,-6%
CC1(C)CC(=O)C2=C(C1)N(c1ccccc1C#N)C(N)=C(C#N)C2c1cccs1 (centres undefined),4,-3%,-5%
CCCCCCSc1nnc(-c2cnn(-c3ccccc3)c2-n2cccc2)n1C,-1,7.1µM*,?
N#Cc1cc(C(=O)c2cc(F)ccc2O)cn(-c2nccs2)c1=O,nt,?,11µM*
CCn1cc(CN2CCCC(C(=O)c3ccc(-c4ccccc4)cc3)C2)cn1 (centres undefined),nt,-4%,nt
Cc1ccc(/C=c2\sc3n(c2=O)CN(c2ccc(Br)cc2)CN=3)o1,4,14µM*,-17%
COC(=O)N1CCC2(CC1)CCN(c1ccncc1)CC2,nt,6%,0%
Cc1cc(-n2c(C)cc(C(=S)N3CCOCC3)c2C)ccc1Br,nt,11µM*,10µM*
CC1CCN(C(=O)C2CCC(CNS(=O)(=O)c3cccc4cccnc34)CC2)CC1 (centres undefined),-2,?,0.89µM*
CCCOC(=O)c1ccc(NC(=O)C(CC)CC)cc1,nt,?,-7%
CN(C)Cc1ccccc1-c1nc(NC2CC2)c2ccccc2n1,nt,20%,nt
COc1cccc(CNC2CCCc3ccccc32)c1OC (centres undefined),nt,-10%,nt
O=C(NCc1ccc2c(c1)OCO2)c1nn(-c2ccccc2)c(=O)c2ccccc12,0,5.6µM*,-16%
CCCCC/C=C\C/C=C\C/C=C\C=C\[C@@H](O)CCCC(=O)O,nt,5%,-5%
CCn1nnnc1NCc1cccn1C,-1,2%,1%
Cc1cc(C)c[n+](-c2[nH]c(=O)sc2/C=N/NC([S-])=Nc2ccccc2)c1,-3,?,28µM*
COCCNc1nc(-c2ccc(OC)cc2)c(-c2ccc(OC)cc2)s1,nt,28µM*,nt
Cc1ccc(S(=O)(=O)N(C)C)cc1NC(=O)COC(=O)/C(=C/c1ccc(F)cc1)c1cccs1,nt,?,-9%
O=S(=O)(NC1=NCCC1)c1cccc(NC(=S)NCCc2ccccc2)c1,nt,?,-11%
COCCn1c(SCC(=O)Nc2cc(C)cc(C)c2)nnc1C(C)C,-2,?,-15%
CNc1nc(N)nc(OC(C(F)(F)F)C(F)(F)F)n1,nt,4%,nt
Cc1ccc(C)c(-c2nn(-c3cc(N4CCN(CCO)CC4)ccc3[N+](=O)[O-])c(=O)c3ccccc23)c1,-1,-4%,-17%
COc1ccc(N2C(=O)CC(Sc3nc4ccccc4s3)C2=O)cc1 (centres undefined),nt,7.9µM*,nt
Cc1nc2nc(SCC(=O)NCCN3CCOCC3)nn2c(C)c1Cc1ccccc1,3,-10%,-26%
Cc1cccc2cc(CN(Cc3cccs3)S(=O)(=O)c3ccc4c(c3)OCCO4)c(=O)[nH]c12,10,?,-15%
SMILES,IMPase cell inh,ALDH1A1 block,HPGD block
O=C(N/N=C/C=C\c1ccccc1[N+](=O)[O-])c1cccs1,8,?,-5%
O=C1N/C(=N/O)S/C1=C/c1cccnc1,nt,-12%,nt
COC(=O)c1cccc(-n2c(CCC(=O)O)ccc2-c2cccs2)c1,nt,4µM*,nt
Cc1ccc(CSCC(=O)N2CCOCC2)cc1,-10,25µM*,-14%
CC(=O)Oc1ccc(N2C(=O)CC(N3CCOCC3)C2=O)cc1 (centres undefined),-5,32µM*,-5%
CC1=CCC(C(=O)O)C(C(=O)Nc2nc3ccc(S(C)(=O)=O)cc3s2)C1 (centres undefined),-9,0.22µM*,-17%
Cc1ccc(S(=O)(=O)N2CCc3nc(-c4ccccc4)c4c(c3C2)CO[C@@H](C)C4)cc1,nt,24%[13.5 µM],-7%
CN(C)c1nnnn1-c1ccc(Oc2ncc(C(F)(F)F)cc2Cl)cc1,nt,-5%,nt
O=C(Nc1ccccc1)C1CC(=O)N(c2ccc3c4c(cccc24)CC3)C1 (centres undefined),7[1.84 µM],?,-14%
c1ccc(C2CC(c3cccs3)n3nnnc3N2)cc1 (centres undefined),-2,?,-2%
COc1c(Cl)cc(C(=O)Nc2ccccc2C(=O)O)cc1Cl,8,13µM*,14µM*
CC1(C)NC(=O)N(CCCCOc2ccc3ccccc3c2Cl)C1=O,-1,18µM*,-28%
Cc1[nH]c2ccc(-c3nnc(SCC(=O)NCc4ccco4)n3Cc3ccccc3)cc2c1C,7,32µM*,16µM*
CCOc1ccccc1Nc1nnc(SCC(=O)Nc2cccc(S(=O)(=O)NC3=NCCCCC3)c2)s1,nt,?,-32%
Cc1ccc(C(=O)NC(=S)Nc2ccc(NC(=O)c3cccc(Cl)c3)cc2)cc1,0,-15%,-10%
O=C(N/N=C/c1cccc([N+](=O)[O-])c1)c1ccc(Br)cc1,nt,2%,nt
O=C(CSc1nnc(-c2ccc(Cl)cc2)o1)N1CCc2ccccc21,5,nt,nt
